Laboratory results reported in PubChem BioAssay.

Assay: small-molecule microarray binders of probe aEGFR, primary screen, biochemical, biotinylated probe, 635/667 nm fluorescence (AID 1097);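 further: probe is a biotinylated anti-EGFR antibody binding compounds printed on slides; score combines fluorescence near 667 nm and signal to noise of each spot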
Details: higher = more signal

SMILES | composite z-score
CCOC(=O)C[C@H]1[C@H](OC(=O)Cc2ccc3c(c2)OCO3)[C@@H](NC(=O)C2CCCCC2)c2cc(OCCCO)ccc2N1C(=O)Cc1ccc(OC)cc1 | -0.0234
COCCOC(=O)N1C(=O)[C@@]2(c3cc(C#CCC(C(=O)OC)C(=O)OC)ccc31)[C@H](C(=O)N1CCN(c3ncccn3)CC1)[C@H]1C(=O)O[C@H](c3ccccc3)[C@H](c3ccccc3)N1[C@@H]2c1ccc(OCCO)cc1 | -0.141
COc1ccc(C#Cc2ccc3c(c2)[C@]2(C(=O)N3)[C@H](c3ccc(O)cc3)N3[C@H](c4ccccc4)[C@H](c4ccccc4)OC(=O)[C@H]3[C@@H]2C(=O)N2CCCCCCC2)cc1 | 0.778
O=C1OCC=C[C@H]2OC34C=CCN(c5ccc(Cl)cc5)C(=O)[C@H]3N(CCCCCCO)C(=O)[C@@H]4[C@@H]12 (stereo not given in full) | -0.273
O=C1O[C@H](c2ccccc2)[C@H](c2ccccc2)N2[C@H]1[C@@H](C(=O)N1CCN(c3ncccn3)CC1)[C@]1(C(=O)Nc3ccccc31)[C@H]2c1ccc(OCCO)cc1 | -0.0763
